About 83,000 compounds went through this panel and 20% of them were active in at least one assay; those are over-represented in the sample as a whole.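 In brief: 96-well plates, 48 h treatment, single concentration, percent growth endpoint.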 Values without a mark were called inactive. The source made the active and inactive calls. The calls were made as follows: active = growth percent below 10; inactive = the rest.
What was measured:
Experiment in all cases: NCI-60 one-dose screen, 48 h (100 = growth as untreated, 0 = no growth, -100 = all killed)
Conditions in all cases: 10 µM unless noted
T-47D breast = tested on: T-47D breast
BT-549 breast = tested on: BT-549 breast
MDA-MB-435 melanoma = tested on: MDA-MB-435 melanoma
SW-620 colon = tested on: SW-620 colon
MCF7 breast = tested on: MCF7 breast
HCT-116 colon = tested on: HCT-116 colon
HCC-2998 colon = tested on: HCC-2998 colon
KM12 colon = tested on: KM12 colon
MDA-MB-468 breast = tested on: MDA-MB-468 breast

Row | SMILES | growth (T-47D breast) | growth (BT-549 breast) | growth (MDA-MB-435 melanoma) | growth (SW-620 colon) | growth (MCF7 breast) | growth (HCT-116 colon) | growth (HCC-2998 colon) | growth (KM12 colon) | growth (MDA-MB-468 breast)
1 | COc1cc(C2CC(c3cc(OC)c(OC)c(OC)c3)=NN2C(C)=O)ccc1OCc1ccccc1 (configuration not stated) | 2.7% (active) | 17.4% | 44.6% | 55.1% | 17.1% | 24.3% | 71.2% | 33.9% | 34.2%
2 | COc1cc2c(c(OC)c1OC)C(=O)CC(c1cccc(NC(=O)c3cc(N)ccc3Cl)c1)O2 (configuration not stated) | 35.4% | 23.3% | -41.3% (active) | 37.4% | 14% | 34.7% | 95.7% | 49.2% | 5.35% (active)
3 | C/C(=N\N=C\c1cc([N+](=O)[O-])ccc1Cl)c1ccc2c(c1)Nc1ccccc1S2 | 29.7% | 63% | 77.2% | 50% | 63.1% | 11.1% | 90.5% | 89.1% | 34.1%
4 | Cn1cc(-c2nc(N)nnc2-c2c[nH]c3ccc(F)cc23)c2cccnc21 | 19.4% | 38% | 49.6% | 46.7% | 21.2% | 43.2% | 72.8% | 60.9% | 7.74% (active)
5 | O=S(=O)(Nc1cccc(-n2cnc3cc(-c4ccc(O)cc4)ccc32)c1)C1CC1 | 27.3% | 14.3% | -21.3% (active) | 31.1% | 21.8% | 13.4% | 40.8% | 6.07% (active) | 3.78% (active)
6 | COc1cc2c(c(OC)c1OC)C(=O)CC(c1cccc(NC(=O)c3cc([N+](=O)[O-])ccc3Cl)c1)O2 (configuration not stated) | 23.6% | -11% (active) | 28.5% | -6.32% (active) | 11.7% | -66.1% (active) | 33% | -54.7% (active) | -13.7% (active)
7 | CN1C(=O)/C(=C/c2ccc(C(=O)Nc3ncc(Cc4ccc(Cl)cc4Cl)s3)cc2)SC1=S | 23.9% | 31.6% | -4.21% (active) | 45.1% | 30.6% | 29.6% | 40.4% | 15.5% | -9.37% (active)
8 | COc1ccc(-c2nc3ccc(C(=O)NN4C(=O)c5ccc([N+](=O)[O-])cc5C4=O)cc3[nH]2)cc1 | 97% | 105% | 98.3% | 101% | 83% | 102% | 108% | 101% | 89.7%
9 | CC1(C)CC[C@]2(C(=O)Nc3ccc(F)cc3)CC[C@]3(C)C(=CCC4[C@@]5(C)C[C@@H](O)[C@H](O)[C@@](C)(CO)C5CC[C@]43C)C2C1 (some centres not stated) | 15.5% | 33.2% | 39.9% | 59.4% | 7.64% (active) | 17.2% | 36% | 30.1% | 7.26% (active)
10 | CCN(CC)c1ccc(/C=N/Nc2nc(-c3ccc(Br)cc3)cs2)c(O)c1 | 80.9% | 37.4% | 64.5% | 10.5% | 18.7% | 18.3% | 100% | 86.3% | 69%
11 | COc1ccc2c(c1)c(-c1cc(N)n3nc(-c4cn(C)c5ccccc45)cc3n1)cn2C | -57.4% (active) | -22.4% (active) | -75.6% (active) | -58.5% (active) | -60.6% (active) | -88.6% (active) | -82% (active) | -60.6% (active) | -34.6% (active)
12 | O=C(c1ccc(OCCN2CCOCC2)cc1)C1[C@H](c2ccc(Cl)cc2)[C@@H](c2ccccc2)NC12C(=O)Nc1ccc(Cl)cc12 (some centres not stated) | 34.6% | 57.1% | 42% | 41.5% | 4.28% (active) | 11.5% | -30% (active) | 16.4% | -7.83% (active)
13 | C=C1CCC2C3(C)COC(c4cccc(F)c4)OC3CCC2(C)C1C/C=C1/C(=O)OCC1O (configuration not stated) | -5.25% (active) | -82.2% (active) | -10.3% (active) | -63% (active) | -7.05% (active) | -73.8% (active) | -51% (active) | -27.8% (active) | -35.2% (active)
14 | CC1(C)CC[C@]2(C(=O)O)CC[C@]3(C)C(=CCC4[C@@]5(C)C[C@@H](O)[C@@H]6OC(c7ccco7)OC[C@@]6(C)C5CC[C@]43C)C2C1 (some centres not stated) | 46.4% | 13.9% | 12.2% | 23.6% | 21% | 11.8% | 34% | 17.3% | 8.23% (active)
15 | COc1ccc(-c2nc3cc(C)ccc3n2CC(=O)N=Nc2c(O)[nH]c3ccccc23)cc1 | 28.9% | -63.2% (active) | 12.4% | 6.89% (active) | 20% | -95.1% (active) | 26.8% | 14.1% | -0.636% (active)
16 | O=C(COc1ccc(NC(=O)Nc2ccc(Cl)c(Cl)c2)cc1)N=Nc1c(O)[nH]c2ccccc12 | 11.6% | -38.4% (active) | -63.8% (active) | -62% (active) | -6.27% (active) | -1.24% (active) | -49.3% (active) | -38.3% (active) | -47.7% (active)
17 | CNS(=O)(=O)c1ccc(Nc2ccc(C(F)(F)F)cc2)c(-c2cn(C)cn2)c1 | 47.7% | 58.7% | 55.5% | 70.9% | 42.3% | 49.4% | 43.6% | 35.9% | -1.31% (active)
18 | O=C(c1ccc(Cl)cc1)c1ccc(OCCCN2CCN(c3ccncc3)CC2)cc1 | 29% | 26.9% | 41.4% | 19.5% | 13.6% | 17.4% | 64.9% | 57.9% | -16.8% (active)
19 | NS(=O)(=O)c1ccc(N=Nc2c(O)n(CC(=O)Nc3ccccc3Cl)c3ccccc23)cc1 | 19.7% | -4.12% (active) | 34.5% | 24.5% | 6% (active) | 8.6% (active) | 28.3% | 17.1% | 26.3%
20 | Nc1nc(-c2ccccc2)c(N=Nc2ccc([N+](=O)[O-])cc2Cl)s1 | 40.7% | 82.9% | 87.1% | 90.3% | 68.1% | 70.1% | 99.9% | 90.4% | 55.8%
21 | CCCCc1c(Nn2cnnn2)no[n+]1[O-] | 51.5% | 49.4% | 46.5% | 57.6% | 24.5% | 38.2% | 78.8% | 61.7% | 49.3%
22 | Cc1cc2nc3c4ccccc4n(CCCN(C)C)c3nc2cc1C | -10.7% (active) | -78.2% (active) | -93% (active) | -16.3% (active) | -30% (active) | 3.73% (active) | -81.4% (active) | -8.99% (active) | -56.9% (active)
23 | CN(C)CCOc1ccc(C(=O)C2[C@H](c3ccc(Cl)cc3)[C@@H](c3ccccc3)NC23C(=O)Nc2ccccc23)cc1 (some centres not stated) | 67.9% | 81.8% | 44.6% | -57.7% (active) | -20.8% (active) | 22% | -59.9% (active) | 33.4% | -26% (active)
24 | Cc1ccc([C@H]2C(C(=O)c3ccc(Cl)cc3)C3(N[C@@H]2c2ccccc2)C(=O)Nc2ccc(Cl)cc23)cc1 (some centres not stated) | 31.6% | 80.9% | 64.3% | 64.1% | 16.7% | 23.7% | 18.8% | 34.8% | 47.9%
25 | C#CCOc1ccc(/C=N/Nc2nc(-c3cc4cc(OC)ccc4oc3=O)cs2)cc1OC | 51.8% | 54.1% | 63.9% | 39.7% | 57.3% | 46.4% | 84.4% | 50.3% | 42.9%
26 | O=C(c1ccccc1)c1ccc2nc(-c3cccc(Cl)c3)[nH]c2c1 | 98.6% | 105% | 106% | 108% | 105% | 103% | 110% | 108% | 105%
27 | O=C1CCCc2cc(OCC(=O)N3CCCCC3)ccc2N1 | 108% | 126% | 108% | 106% | 94% | 114% | 122% | 108% | 107%
28 | COC(=O)/C=C/c1cccc2c1C(=O)NC(C)(c1cc3cc4ccccc4cc3oc1=O)N2 (configuration not stated) | 71.8% | 45.2% | 76.1% | 54.3% | 47.2% | 44.5% | 68.5% | 53.7% | 41%
